This is one part of a sample in which hits are shown more often than they occur.
FECH block = inhibitors of human ferrochelatase, primary screen, biochemical, purified FECH, Ni-mesoporphyrin absorbance. Ferrochelatase, mitochondrial (Homo sapiens), P22830. Ni-mesoporphyrin absorbance 550 nm. calls only at 10 µM (by protocol). actives 3.3% (n = 20,000);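 active = enzyme reaction rate more than 3 SD below the solvent-only control wells on the same plate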;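 note: lower slope than DMSO wells means FECH inhibition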
Target sequence (P22830 whole entry, looked up): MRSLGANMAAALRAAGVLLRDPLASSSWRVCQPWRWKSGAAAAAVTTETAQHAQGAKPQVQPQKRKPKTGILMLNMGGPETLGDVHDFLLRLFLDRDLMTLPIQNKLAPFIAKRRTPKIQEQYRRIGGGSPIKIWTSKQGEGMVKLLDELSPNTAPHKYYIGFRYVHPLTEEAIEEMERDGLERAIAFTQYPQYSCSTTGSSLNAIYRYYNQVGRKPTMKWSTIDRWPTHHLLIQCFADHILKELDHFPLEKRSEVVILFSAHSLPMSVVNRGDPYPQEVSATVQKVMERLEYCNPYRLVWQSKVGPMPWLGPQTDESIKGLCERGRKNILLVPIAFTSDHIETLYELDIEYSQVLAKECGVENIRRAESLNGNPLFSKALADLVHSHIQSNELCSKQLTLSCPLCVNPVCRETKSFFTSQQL
Starred values were filed as active, the others as inactive; i = inactive; + = active, no number.

SMILES	FECH block
CCC(=O)Nc1ccccc1-c1nnc(SCC(=O)Nc2cccc(Cl)c2Cl)[nH]c1=O	i
CCC(=O)Nc1ccccc1-c1nnc(SC(CC)C(=O)Nc2ccc(C)cc2C)[nH]c1=O (stereo not given)	i
COc1ccc(OCCNS(=O)(=O)c2cc(N3C(=O)CCS3(=O)=O)ccc2C)cc1	i
CN(CCCNC(=O)C1CCCN1c1nnc(N2CCCC2=O)s1)C1CCCCC1 (stereo not given)	i
CCCC(=O)N(Cc1nc2nc(C)cc(C)n2n1)c1ccccc1	+
CCNC(=O)C1CCN(C(=O)c2coc(COc3ccc4ncccc4c3)n2)C1 (stereo not given)	i
COc1ccccc1CNC(=O)c1[nH]cnc1C(=O)NCCN(C)C	i
Cc1nc(C)c(-c2nccn2-c2ccc3cn[nH]c3c2)s1	i
N[C@@H]1c2ccccc2C2(CCN(C(=O)c3nccc4ccccc34)CC2)[C@H]1O	i
Cc1cccc(NCc2cc(=O)n3[nH]c(-c4ccc(C(C)(C)C)cc4)nc3n2)c1C	i
CCc1c(C)nc2ncnn2c1Sc1ccc(NC(=O)COc2ccc(Cl)cc2)cc1	i
CCc1ccc(NC(=O)CN2CCCN(Cc3ccc(Cl)cc3)S2(=O)=O)cc1	i
CCCn1c(CNS(=O)(=O)c2ccc(NC(=O)CC)cc2)nc2cccnc21	i
CC(C)CCNc1nc(Nc2ccc(F)cc2)c2cnn(-c3ccccc3)c2n1	i
Cc1ccc(-c2c(-c3ccccc3)ncn2CCCN2CCOCC2)o1	i
CC(C)Cn1nc(C(=O)O)c2c1CCC(NCc1cccc3[nH]ccc13)C2 (stereo not given)	i
Cc1cccc(N(Cc2nc3nc(C)cc(C)n3n2)C(=O)C(C)(C)C)c1	i
O=C(Nc1ccc2ncsc2c1)c1cccc(CN2CCCC(O)C2)c1 (stereo not given)	+
Cc1ccc(S(=O)(=O)N2CCN(Cc3nc4cccnc4n3-c3cccc(F)c3)CC2)c(C)c1	i
O=C1CN(Cc2ccccc2Cl)S(=O)(=O)c2ccccc2N1Cc1ccc(Cl)cc1	i
CCc1cccc(C)c1NS(=O)(=O)c1cc(C(=O)N2CCCC2)cs1	i
CCc1cc(C(C)NS(=O)(=O)NCc2ccccc2)on1 (stereo not given)	i
COc1ccc(Nc2cc(C)nc(N3CCN(S(=O)(=O)c4ccc(C)cc4)CC3)n2)cc1	i
COc1ccc(OC)c(S(=O)(=O)NCCn2c(-c3ccc(C)cc3)nc3cccnc32)c1	i
Cc1ccccc1-c1nc2nc(CNCc3ccccc3)cc(=O)n2[nH]1	+
SMILES	FECH block
COc1ccccc1NC(=O)CN1CCCN(Cc2cccc(F)c2)S1(=O)=O	i
Nc1nc(N2CCCCCC2)ncc1S(=O)(=O)c1cccs1	+
CCCNCc1cc(=O)n2[nH]c(NCc3ccc(OC)cc3)nc2n1	+
O=C(Nc1ccc2nc(CCc3ccccc3)[nH]c2c1)C1CCN(S(=O)(=O)N2CCOCC2)CC1	i
Cc1cc(C)n(-c2cc(Nc3ccc(Cl)cc3)ncn2)n1	i
COc1ccc(OC)c(CNC(=O)CN2C(=O)c3cccnc3Sc3ccccc32)c1	+
COc1cc2c(cc1CN1CC(c3ccncc3)C1)OCO2	i
O=C(Cc1ccccc1)NCC(=O)N1CCC(c2nc(-c3ccccc3)no2)CC1	i
Cc1ccc(-c2nc(CSc3nc(C)c(Cc4ccccc4)c(=O)[nH]3)c(C)o2)cc1	i
O=[N+]([O-])c1cccc(S(=O)(=O)NCc2nc3cccnc3n2Cc2ccccc2)c1	i
O=C(CN1CCN(Cc2ccccc2Cl)S1(=O)=O)NCc1ccccc1Cl	i
FC(F)(F)c1ccc(Cn2cnc(-c3ccccc3)c2C2CC2)cn1	i
CCc1ccc2c(c1)-c1ccccc1S(=O)(=O)N2CC(=O)NCc1ccncc1	+
CCCc1cc(=O)n2[nH]c(CNc3cccc(OC)c3)nc2n1	+
O=S(=O)(NCCn1c(-c2ccc(F)cc2)nc2cccnc21)c1cccc(Cl)c1	i
CCC(Oc1ccccc1)C(=O)Nc1ccc(C)c(OCc2cc(=O)n3cccc(C)c3n2)c1 (stereo not given)	i
Cc1ncc(-c2c(-c3ccccc3)ncn2CCCOc2cccnc2)[nH]1	i
COc1ccc(CCNC(=O)CN2c3ccc(C(C)C)cc3-c3ccccc3S2(=O)=O)cc1	i
CC(C)Cn1c(CNS(=O)(=O)c2ccc(Cl)cc2)nc2cccnc21	i
O=C(NC1CCCCC1)c1nc[nH]c1C(=O)NC1CCCCNC1=O (stereo not given)	i
O=C1CCS(=O)(=O)N1c1ccc(S(=O)(=O)NC2CCCCC2)cc1	i
Cc1ccc(O)c(CN(Cc2ccccc2)Cc2nccs2)n1	i
Cc1cccc(-c2[nH]ncc2C(=O)N2CCC3(CC2)C(=O)NCCN3C)c1	i
CCc1cccc(NC(=O)C2CCN(c3ccc(-c4cccs4)nn3)CC2)c1	i
COc1ccc(-c2cc(C(=O)NCc3ccc(F)cc3)[nH]n2)cc1S(N)(=O)=O	i
SMILES	FECH block
Cc1cc(NC(=O)c2c(F)cccc2F)n(-c2ncnc3c2cnn3-c2ccc(Cl)cc2)n1	i
CCC(CO)N(Cc1ccccn1)C(=O)c1cnn2ccccc12 (stereo not given)	i
Cc1ccc(N2C(=O)CCS2(=O)=O)cc1S(=O)(=O)Nc1ccc(S(N)(=O)=O)cc1	i
COC(=O)CNC(=O)NCCn1c(-c2ccccc2)nc2cccnc21	+
CC(C)NC(=O)c1nc[nH]c1C(=O)NCC1CC1	i
O=C(CCC(=O)N1CCc2cc(S(=O)(=O)N3CCc4ccccc43)ccc21)N1CCCCCC1	i
CCN1CCc2c(sc(NC(=O)c3ccc(Br)s3)c2C(=O)OC)C1	i
CCCNCc1cc(=O)n2[nH]c(-c3ccc(C(C)(C)C)cc3)nc2n1	i
COc1ccc(CNc2nc3nc(CNc4cccc(C)c4C)cc(=O)n3[nH]2)cc1	i
CN1CCCC1CCNC(=O)CCC(=O)NC1CCCC1 (stereo not given)	i
O=S(=O)(Nc1nc2n(n1)C(c1ccccc1)C=C(c1ccccc1)N2)c1ccc(Cl)cc1 (stereo not given)	i
Cc1ccc(F)cc1CC(=O)NCc1ccccc1-n1cncn1	i
CCc1noc(CN(CC)C(=O)c2ccccc2N2CCCC2)n1	i
O=C(NCc1ccccn1)c1nc[nH]c1C(=O)NCc1cccnc1	+
Cc1cc(Cl)cc2c(=O)n(CC3(CO)CCC3)cnc12	+
O=C(NC1CCCC1)c1nc[nH]c1C(=O)NC1CC1	i
CN1CC2(CCCN(C(=O)CC3=CSC4=NCCCN34)CC2)OC1=O (stereo not given)	i
CSc1ccccc1NC(=O)CCC(=O)NCC1=CCCCC1	i
O=C(CN1CCN(Cc2ccc(F)cc2)S1(=O)=O)NCc1ccccc1	i
Cc1cccc(Nc2nc(NCCC(C)C)nc3c2cnn3-c2ccccc2)c1	i
CN1CCN(C(=O)CN2c3ccc(Br)cc3-c3ccccc3S2(=O)=O)CC1	+
Cc1ccccc1NCc1cc(=O)n2[nH]c(-c3ccccc3C)nc2n1	+
O=C(O)c1[nH]ncc1CN1CCN(c2nsc3ccccc23)CC1	i
